NF-kB neuron act = compounds increasing NF-kB expression in human neuronal cells; NF-kB reporter expression; active compounds read high; fold change at 12.5 µM; 190,000 tested, 1.6% active; in the data active = fold change above about 3.3
hcDAF12 agonist = activators of H. contortus DAF-12 nuclear receptor; activation, % at 6.8 µM; HEK293 hcDAF-12 lit1-tk-luc reporter, luminescence; 0% DMSO, 100% Δ7-dafachronic acid; 370,000 tested, 1.4% active;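 active = activation above the mean of all tested compounds plus 3 SD, cut at about 5.5% in these data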;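 also: 100% = response to 3 µM Δ7-dafachronic acid high control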
ssDAF-12 act = S. stercoralis DAF-12 activation, primary screen; HEK293 ssDAF-12/GRIP1 lit1-tk-luc reporter, luminescence; % of 3 µM dafachronic acid response; 370,000 tested, 1% active; AID 652126; activation, % at 6.8 µM;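 active = activation above the mean over all tested compounds plus 3 SD, cut at about 0.9% in these data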;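 also: 0% = DMSO-only wells and 100% = 3 µM delta7-dafachronic acid wells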
hgDAF-12 ag = agonists of H. glycines DAF-12 nuclear receptor; HEK293 GAL4-hgDAF12 UAS-luciferase reporter, agonist luminescence; normalized to butyrate control; activation, % at 6.8 µM; 370,000 tested, 1.8% active; AID 687014;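 active = activation above a cutoff set at the mean of all screened compounds plus 3 SD, cut at about 10% in these data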;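 also: 0% = DMSO wells and 100% = sodium butyrate wells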
APP 5'UTR act = activates APP 5'UTR luciferase reporter; 190,000 tested, 1% active; SH-SY5Y APP 5'UTR luciferase reporter, luminescence; zero percent = DMSO vehicle wells; AID 1276; activation, % at 2 µM;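 active = activation above a set limit, based on mean plus 3 SD of controls, cut at about 140% in these data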
hgDAF12 ag = confirmation of H. glycines DAF-12 agonists | shares compounds with hgDAF-12 ag | HEK293 GAL4-hgDAF12 luciferase reporter, agonist mode; percent of butyrate response | activation, % at 6.8 µM | 3,300 tested, 80% active | AID 743050;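 active = mean activation over triplicate wells above the hit cutoff derived from the earlier primary screen, cut at about 11% in these data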;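 also: 0% = DMSO low control and 100% = 2 mM sodium butyrate high control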
LXRb DAF12 ctr = LXR-beta agonism as DAF-12 counter-screen | shares compounds with hgDAF-12 ag | HEK293 Gal4-LXR luciferase reporter, 24 h | activation, % at 6.8 µM | 3,300 tested, under 10 active | AID 743051;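 active = mean activation of the triplicate above a set limit carried over from the primary screen, none filed active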
Target sequence (P55055 whole entry, looked up, the tested form may be a part): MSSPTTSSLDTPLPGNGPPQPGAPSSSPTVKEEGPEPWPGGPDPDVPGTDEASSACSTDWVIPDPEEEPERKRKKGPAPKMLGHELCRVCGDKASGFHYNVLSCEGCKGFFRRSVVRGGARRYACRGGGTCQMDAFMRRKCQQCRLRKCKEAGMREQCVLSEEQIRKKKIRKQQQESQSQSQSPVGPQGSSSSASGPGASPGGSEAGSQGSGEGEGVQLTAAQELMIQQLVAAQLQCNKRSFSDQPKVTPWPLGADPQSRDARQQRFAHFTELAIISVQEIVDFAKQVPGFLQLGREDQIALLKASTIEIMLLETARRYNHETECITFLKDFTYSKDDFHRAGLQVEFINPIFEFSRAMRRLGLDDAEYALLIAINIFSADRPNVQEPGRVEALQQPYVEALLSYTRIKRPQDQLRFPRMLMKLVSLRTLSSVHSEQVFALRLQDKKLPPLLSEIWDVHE
Active calls of the source: *; nt = no result shown. Only some compounds are listed: those with a hit (about 3.4% of all), similar ones and a draw of the others.

SMILES	NF-kB neuron act	hcDAF12 agonist	ssDAF-12 act	hgDAF-12 ag	APP 5'UTR act	hgDAF12 ag	LXRb DAF12 ctr
COc1ccc(C=NNC(=O)NN=Cc2ccc(OC)c(OC)c2)cc1OC	nt	3.1	-1.0	13.3*	nt	9.3	0.2
COc1ccc(C(=O)n2c(N)nc3ccccc32)cc1OC	nt	0.6	0.2	9.8	nt	nt	nt
CC(C)CN1C(=O)C[C@]2(C(=O)N(C)c3ccc(NS(=O)(=O)c4ccc(F)cc4)cc32)C1c1ccccc1 (some centres not stated)	nt	0.6	-1.0	2.2	nt	nt	nt
Cc1cccc(NC(=O)c2ccc(N3CCOCC3)c([N+](=O)[O-])c2)n1	2.05	0.2	-0.9	13.9*	64.6	5.2	0.2
CCOC(=O)c1[nH]c(C)c(C(=O)NCCC2=CCCCC2)c1C	1.46	1.2	-1.0	2.8	30.1	nt	nt
C/C(=N\NC(=O)COc1ccccc1[N+](=O)[O-])c1cccs1	1.9	4.2	-0.1	15.1*	41.2	10.9*	0.4
O=C(N=Nc1c(O)[nH]c2ccccc12)c1cc(NS(=O)(=O)c2cccs2)cc(NS(=O)(=O)c2cccs2)c1	1.04	0.3	-0.8	0.4	-0.9	nt	nt
COC(=O)C1CN(Cc2ccc(Cl)cc2)CCS(=O)(=O)N1Cc1cn(Cc2ccc(OC)cc2)nn1 (configuration not stated)	nt	-1.7	-1.0	2.5	nt	nt	nt
NC(=O)c1cc2c(s1)-c1cc(Cl)ccc1SC2	nt	4.0	-0.3	3.4	nt	nt	nt
COc1ccc(-c2cc3ncc(-c4ccccc4)c(N)n3n2)cc1	2.66	1.3	-0.7	24.6*	225.2*	15.7*	0.7
CCOC(=O)c1c(C)[nH]c(N=Nc2cccc(OC)c2)c1C	1.19	5.9*	-0.2	15.5*	253.3*	20.7*	1.1
C/C(=N\NC(=O)c1ccoc1C)c1ccccc1	nt	5.6*	0.6	13.8*	nt	11.2*	0.6
O=C(NCCc1ccccc1)c1cnc2ccccn2c1=O	2.72	2.5	-0.6	14.5*	103.1	13.3*	0.8
COc1ccc(NC(=O)CSC2CCCCC2)cc1	2.33	4.3	0.2	22.7*	62.2	15.2*	0.4
Cc1ccc(NC(=O)c2ccc(F)cc2)nc1	3.07	1.0	0.0	14.6*	77.2	11.7*	0.4
O=c1c2cc(Br)ccc2nc(-c2ccc(Cl)cc2)n1O	nt	-0.5	-0.2	1.3	nt	nt	nt
CCc1c(C)nc2cc(-c3ccccc3)[nH]n2c1=O	nt	3.1	0.3	7.7	nt	nt	nt
O=C1CCc2cc(S(=O)(=O)Nc3ccccc3F)ccc2N1	nt	0.2	-1.9	25.2*	nt	0.1	0.0
Cc1c(C(=O)OCC(=O)Nc2ccc(N3CCOCC3)cc2)oc2ccccc12	nt	0.9	-0.9	-1.2	nt	nt	nt
Cc1cccc(NC(=O)c2ccco2)c1C	nt	0.6	-0.9	-0.6	nt	nt	nt
O=S(=O)(c1ccccc1Br)N(Cc1cn(CC2CCCCC2)nn1)C1CC1	nt	1.7	-1.5	5.0	nt	nt	nt
Cc1cc(NC(=O)c2cccc(Oc3ccccc3)c2)n[nH]1	3.04	4.0	-0.5	19.4*	88.1	13.2*	0.5
O=C(NCCc1ccccc1)c1cccc(NC(=O)C2CC2)c1	nt	4.0	0.4	17.2*	nt	13.4*	0.4
Cc1nn(-c2ccccc2)cc1C(=S)Nc1ccccc1	2.57	-0.9	-1.0	13.7*	41.1	6.9	0.2
C/C(=N\NC(=O)c1nn(C)c(C)c1Br)c1cccc(NC(=O)c2ccoc2C)c1	1.49	5.9*	0.2	16.5*	59.4	4.7	0.3
SMILES	NF-kB neuron act	hcDAF12 agonist	ssDAF-12 act	hgDAF-12 ag	APP 5'UTR act	hgDAF12 ag	LXRb DAF12 ctr
O=C(/C(N=Nc1cccc(C(F)(F)F)c1)=C(/O)c1cccs1)C(F)(F)F	nt	2.8	-0.3	5.5	nt	nt	nt
Cc1ccccc1NC(=O)c1cc2ccccn2n1	nt	6.0*	0.9	19.4*	nt	13.2*	0.8
Cc1ccc(NC(=O)N2CCCc3ccccc32)cc1	1.36	1.8	-1.3	3.5	15.1	nt	nt
CC(=O)Nc1nc(-c2cccs2)cs1	1.56	0.5	-1.1	5.2	11.7	nt	nt
Cc1ccc(Nc2n[nH]c(=S)s2)cc1C	nt	3.3	-0.7	17.9*	nt	11.1*	0.5
COc1cc(OC)cc(C(C)c2ccc(C)cc2)c1 (configuration not stated)	nt	-0.8	-0.8	4.1	nt	nt	nt
CC(C)n1nnnc1C1c2ccccc2OCC(=O)N1Cc1cccc(C(F)(F)F)c1 (configuration not stated)	nt	1.5	-1.2	1.4	nt	nt	nt
FC(F)(F)c1cnc2c(-c3ccccc3)n[nH]c2c1	1.83	4.4	0.5	14.3*	46.8	7.3	0.3
COc1ncccc1-c1nnn(-c2ccccc2Br)n1	nt	1.8	-0.8	1.2	nt	nt	nt
O=C(Nc1ccc(NC(=O)c2ccco2)nc1)c1cccc(F)c1	nt	3.2	0.1	13.4*	nt	16.2*	0.6
O=C(N/N=C/c1ccccc1)c1[nH]ncc1Br	2.55	1.5	-0.3	15.2*	19.1	13.6*	0.3
CC(=O)c1ccc(NC(=O)c2ccc([N+](=O)[O-])o2)cc1	nt	-0.6	-0.6	-3.6	nt	nt	nt
O=C(C1CCCN1S(=O)(=O)c1ccc(Cl)s1)N1CCc2ccccc2C1 (configuration not stated)	nt	-2.1	-0.9	-1.2	nt	nt	nt
Cn1ccc2cc(OCc3ccccc3)ccc21	nt	4.5	1.4*	22.1*	nt	15.1*	0.7
Cc1nn(-c2ccccc2)c(C)c1/C=N/NC(=O)c1[nH][nH]c(=O)c1C	nt	0.7	0.1	3.8	nt	nt	nt
Cc1ccc2nc(NC(=O)c3ccc(Br)o3)sc2c1	nt	6.3*	0.9	14.7*	nt	17.2*	1.0
Cc1cccc(NC(=O)c2ccc(OC3CSC3)cc2)c1	3.75*	2.9	-0.3	16.1*	158.2*	16.0*	0.7
O=C(NCCc1ccccc1)OCc1cn(Cc2ccc(F)cc2)nn1	nt	-0.8	-0.3	-0.2	nt	nt	nt
Nc1ccc2cc3ccc(N)cc3nc2c1	nt	32.3*	1.7*	27.5*	nt	5.7	0.2
CCc1ccc(C(=O)CN2CCSC2=N)cc1	7.86*	5.6*	0.7	19.8*	85.5	16.6*	0.7
NCCSc1c(-c2ccccc2)[nH]c2ccccc12	1.06	1.7	-1.4	-0.4	1.3	nt	nt
COc1ccc(-n2c(COc3ccc(Cl)cc3)nnc2SCc2nc3ccccc3[nH]2)cc1	nt	-2.4	-1.5	-0.7	nt	nt	nt
CC(C)N=C1NN=C(c2ccc(Cl)c(Cl)c2)CS1	8.58*	2.4	-0.5	19.3*	171.7*	18.7*	0.8
O=C(OC12CCCN(C1)/C(=C/c1ccc(Cl)cc1)C2)C1CCCCC1 (configuration not stated)	nt	0.6	-1.2	-0.6	nt	nt	nt
COc1ccc2c(c1)CNC2CS(=O)(=O)NC1CCCC1 (configuration not stated)	nt	1.8	0.2	0.6	nt	nt	nt
